Test results published in PubChem BioAssay (NCI).
This is part of a sample that, as a whole, favours compounds with a hit. Of some 83,000 tested, about 20% had one in any assay.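 Each cell line was grown in a 96-well plate and treated with one concentration of compound for 48 hours. Values below 10 were considered active.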 Active and inactive are the calls of the source.

Tests used:
Assay in all cases: NCI-60 one-dose screen, 48 h (100 = growth as untreated, 0 = no growth, -100 = all killed)
Settings in all cases: 10 µM unless noted
[1] = system: EKVX NSCLC
[2] = system: SN12C renal
[3] = system: UO-31 renal
[4] = system: TK-10 renal
[5] = system: ACHN renal
[6] = system: CAKI-1 renal
[7] = system: A498 renal
[8] = system: CCRF-CEM leukemia
[9] = system: MOLT-4 leukemia
[10] = system: SR leukemia
[11] = system: RPMI-8226 leukemia
[12] = system: OVCAR-8 ovarian
[13] = system: OVCAR-5 ovarian
[14] = system: OVCAR-4 ovarian
[15] = system: SK-OV-3 ovarian
[16] = system: IGROV1 ovarian
[17] = system: OVCAR-3 ovarian
[18] = system: NCI/ADR-RES ovarian
[19] = system: HS 578T breast

Measured: growth

COc1ccc2nc3ccccc3c(NCc3ccccc3)c2c1
active: [7] -14.3% | [9] 8.01% | [10] 4.27% | [11] -30.9%
inactive: [1] 26.9% | [2] 22.4% | [3] 13.8% | [4] 38.7% | [5] 12.8% | [6] 25.8% | [8] 33.4% | [12] 28.2% | [13] 29% | [14] 40.8% | [15] 44.5% | [16] 16.4% | [17] 41% | [18] 18.3%

Cc1ncc(C(=O)Nc2ccc(CN3CCN(C)CC3)c(C(F)(F)F)c2)cc1C#Cc1cnc(N)c2ccncc12
active: [1] -18.9% | [2] -26.8% | [3] -42.2% | [4] -59% | [5] -64.3% | [6] -56.8% | [7] -90.2% | [8] -23.3% | [9] -42.5% | [10] -41% | [11] -43.7% | [12] -35.5% | [13] -13.6% | [14] -16.9% | [15] -34.7% | [16] -42.5% | [17] -43.6% | [19] -19% | [18] -25.1%

CCCCCCCC/C=C\CCCCCCCCOc1ccccc1CC(=O)NCC[N+]1(C)CCCCC1
active: [10] -5.14%
inactive: [2] 43.2% | [3] 94.8% | [4] 75.8% | [5] 110% | [6] 81.9% | [7] 94.6% | [8] 23.1% | [9] 20.5% | [11] 19.7% | [12] 60.5% | [13] 66.2% | [14] 34.1% | [15] 85.2% | [16] 16.5% | [17] 41.3% | [19] 77.2% | [18] 99.3%

CN1CCN(c2ccc(NC(=O)c3cncnc3Nc3ccc4c(ccn4Cc4cccc(F)c4)c3)cc2)CC1
active: [9] -2.02%
inactive: [1] 86.1% | [2] 71.5% | [3] 46.3% | [4] 101% | [5] 58.5% | [6] 75.5% | [7] 77% | [8] 11.6% | [10] 10.9% | [11] 46.1% | [12] 34.9% | [13] 65.5% | [14] 66.2% | [15] 97.4% | [16] 77.1% | [17] 80.8% | [18] 75.8%

CCC(CC)(N(CC(=O)O)CC(=O)O)C(CC)(CC)N(CC(=O)O)CC(=O)O
inactive: [1] 117% | [2] 94.8% | [3] 103% | [4] 103% | [5] 116% | [6] 98.4% | [7] 126% | [8] 93% | [9] 107% | [10] 93.7% | [12] 101% | [13] 117% | [14] 101% | [15] 104% | [16] 116% | [17] 121% | [19] 118% | [18] 107%

O=C(CSc1nc2ccc([N+](=O)[O-])cc2[nH]1)Nc1cccc([N+](=O)[O-])c1
inactive: [1] 48.8% | [2] 49.6% | [3] 33.4% | [4] 69.5% | [5] 62.5% | [6] 41.2% | [7] 31.7% | [8] 40.8% | [9] 43.6% | [10] 41.1% | [11] 11.9% | [12] 60% | [13] 82.6% | [14] 28.7% | [15] 55.8% | [16] 59.1% | [17] 38.9% | [19] 66.9% | [18] 66.9%

COc1ccc(-c2ccc(=O)oc2C#Cc2cc(OC)c(OC)c(OC)c2)cc1O
inactive: [1] 30.3% | [2] 21.2% | [3] 40.5% | [4] 52.5% | [5] 52% | [9] 18.4% | [11] 15.3% | [12] 20% | [13] 46.2% | [14] 58.6% | [15] 30.7% | [16] 28.9% | [18] 16.4%
active: [6] -15.6% | [7] -0.779% | [8] 5.26% | [10] 7.05% | [17] -67.2% | [19] -8.91%

CCOC(=O)c1c(-c2ccc(Cl)cc2)c(C#N)c2c(C#N)c(N)nn2c1N
inactive: [1] 60.1% | [2] 79.1% | [3] 66.4% | [4] 84.4% | [5] 72% | [6] 66% | [7] 29.3% | [8] 30.5% | [9] 25.6% | [10] 11.9% | [11] 49.3% | [12] 75.9% | [13] 83.4% | [14] 77.3% | [15] 84.1% | [16] 62.2% | [17] 65.4% | [18] 63.1%

CC(=O)c1c(Nc2ccc(F)c(F)c2F)[nH]c2c(F)cc(F)cc2c1=O
inactive: [4] 12.7% | [13] 12.8% | [14] 12.1% | [16] 16.2%
active: [1] 9.73% | [2] 1.04% | [3] 4.44% | [5] 0.167% | [6] -10.4% | [7] -33.4% | [8] 6.3% | [9] -3.98% | [10] 8.21% | [11] -10.6% | [12] 5.38% | [15] -4.26% | [17] 7.99% | [18] 1.67%

CN(CCC#N)c1ccc(/C=C2\NC(=O)NC2=O)cc1
inactive: [1] 79.3% | [2] 98.6% | [3] 84.4% | [4] 93.5% | [5] 97.9% | [6] 82.8% | [7] 89.3% | [8] 107% | [9] 92% | [10] 102% | [11] 110% | [12] 111% | [13] 98.7% | [14] 102% | [15] 105% | [16] 105% | [17] 121% | [19] 88.8% | [18] 93.2%

N#C/C(=C\c1ccc(Br)cc1)c1cc2ccccc2[nH]1
active: [8] -42.4%
inactive: [1] 91% | [2] 97.6% | [3] 86.8% | [4] 119% | [5] 102% | [6] 92.7% | [7] 89.1% | [9] 84.5% | [10] 81.2% | [11] 78.9% | [12] 96.8% | [13] 93.9% | [14] 112% | [15] 81% | [16] 91.4% | [17] 107% | [19] 98.4% | [18] 98.7%

C=CC(=O)N1CCN(c2ccc3cccc(NC(=O)c4cnc(C)cn4)c3n2)CC1
inactive: [1] 66.6% | [4] 23.2% | [8] 32.1% | [9] 35.7% | [11] 43.3% | [12] 27.2% | [13] 71.5% | [14] 43.7% | [15] 11.1% | [17] 43.5% | [18] 30.9%
active: [2] 9.63% | [3] 0.645% | [5] 5.43% | [6] 4.05% | [7] -12.7% | [10] 9.43% | [16] 9.7%

N#CC(C#N)N=Nc1ccc(Cl)cc1Cl
inactive: [1] 99.3% | [2] 82.9% | [3] 57.8% | [4] 90.8% | [5] 58.4% | [6] 70.8% | [7] 84.7% | [8] 48.3% | [9] 75.5% | [10] 48.1% | [11] 50.8% | [12] 94% | [13] 104% | [14] 71.4% | [15] 77% | [16] 89.5% | [17] 62% | [19] 103% | [18] 103%

Cc1cscc(C)c1=S
active: [5] -5.99%
inactive: [2] 87.5% | [3] 70.5% | [4] 92.4% | [6] 51.2% | [7] 128% | [8] 91.1% | [9] 81.2% | [10] 72.9% | [11] 103% | [12] 83.3% | [13] 67.5% | [14] 113% | [15] 98.9% | [16] 77% | [17] 121% | [19] 122% | [18] 71.1%

Cc1cc(N2CCCCC2)nc(N2CCN(CC(=O)Nc3ccc4c(ccn4Cc4ccccc4)c3)CC2)n1
inactive: [1] 62.1% | [2] 64.2% | [3] 30% | [4] 84% | [5] 76.6% | [6] 56.3% | [8] 64.5% | [9] 52.6% | [10] 64% | [11] 53.4% | [13] 88.7% | [14] 54.2% | [15] 62.3% | [16] 64.5% | [17] 68.7% | [19] 66.7% | [18] 47.9%
active: [7] 8.63%

COc1ccc(-c2nnc(SCC(=O)Nc3ccc(/C(C)=N\O)cc3)n2-c2ccccc2)cc1OC
inactive: [1] 71.1% | [2] 71.8% | [3] 104% | [4] 41.1% | [5] 75.5% | [6] 87.4% | [7] 91.8% | [8] 98.5% | [9] 91.7% | [10] 95.4% | [11] 91.6% | [12] 42.7% | [13] 97% | [14] 103% | [16] 70.9% | [17] 82% | [19] 42.8% | [18] 90.6%
active: [15] 4.74%

COc1ccc(C2=C/C(=C\c3ccc(Cl)cc3)C(=O)N2/N=C/c2ccc(Cl)cc2)cc1
inactive: [1] 93.8% | [2] 87.7% | [3] 79.4% | [4] 87.2% | [5] 98.3% | [6] 90.5% | [7] 103% | [8] 100% | [9] 92% | [10] 88.3% | [11] 101% | [12] 83.5% | [13] 103% | [14] 79.2% | [15] 88.6% | [16] 91.2% | [17] 99.6% | [19] 91.4% | [18] 104%
